The values that follow come from PubChem BioAssay (Tox21).

Results filed as inconclusive are left out. Where a call stands in place of a potency, no number is given. Active and inactive are the calls of the source. Calls come from the whole dose curve; as a rule, active = well fitted cell-killing curve with a large enough effect in the repeat runs; inconclusive = weak or mixed curves, or effect the other way; inactive = flat fitted curve, though single readings scatter.
Potency is the fitted concentration of half-maximal effect.

The nature of the assay: cAMP Responsive Elements (CRE) small molecule antagonists, cell-based qHTS assay: qHTS cell viability counter screen (AID 2060913). Note: nearly all actives have a fitted effect of over 40% in size. The note with it: CRE-bla HEK293T viability, CellTiter-Glo luminescence, 5 h; series mostly up to 92.4 µM. An excerpt:
U.S. Tox21 Program National Center for Advancing Translational Sciences [NCATS] Division of Preclinical Innovation [DPI] U.S. Environmental Protection Agency [EPA] National Institutes of Environmental Health Sciences [NIEHS] National Toxicology Program [NTP] U.S. Food and Drug Administration [FDA] Tox21 Assay Overview: CREB (cyclic-AMP Responsive Element Binding Protein) is a cellular transcription factor. It binds to certain DNA sequences called cAMP Responsive Elements (CRE) and regulates the transcription of the genes. […] This cell line can be used to find agonists/antagonists of the cyclic AMP signaling pathway. The activation of the report gene under culture conditions can be detected by fluorescence intensity. This cell line has been used to screen the Tox21 10K compound library to identify agonists that induce oxidative stress. The cytotoxicity of the Tox21 compound library against the CRE-bla cell line was tested in parallel by measuring the cell viability using CellTiter-Glo assay (Promega, Madison, WI) in the same wells.
Tox21 Assay Protocol Summary: CRE-bla Hek 293T cells were suspended in assay medium (DMEM containing 10% dialyzed FBS, 0.1 mM NEAA, 1 mM sodium pyruvate and 25 mM HEPES) and dispensed at 2,000 cells/4 uL /well into 1536-well black wall/clear bottom plates using a Multidrop Combi (ThermoFisher Scientific, Waltham, MA) dispenser. After the assay plates were incubated at 37 C/5% CO2 for 18 hrs, 23 nL of compounds dissolved in DMSO, positive controls or DMSO only was transferred to the assay plate by a pintool workstation (Kalypsys, San Diego, CA), followed by addition of 1 uL of 1.25uM NKH477 (0.25 uM as final concentration) in assay medium using a Flying Reagent Dispenser (Aurora Discovery, San Diego, CA). The plates were incubated at 37 C and 5% CO2 for 3 hrs. Then 1 uL of LiveBLAzer B/G FRET substrate (Invitrogen, Carlsbad, CA) was added to each well using Bioraptr Flying Reagent Dispenser (FRD, Aurora Discovery, San Diego, CA). The plates were incubated at room temperature for 2 h, then fluorescence intensities were measured using an Envision plate reader (PerkinElmer, Shelton, CT) at Excitation 405nm, Emission 460nm and 530nm. The % activity was determined from the ratio of 460nm/530nm. For cell viability readout that measures cytotoxicity, 4 uL /well of CellTiter-Glo reagent was added into the assay plates using Bioraptr FRD. After 30 min incubation at room temperature, the luminescence intensity in the assay plates was measured using a ViewLux (PerkinElmer, Shelton, CT) plate reader.
For orientation: In qHTS, concentration-response curves come from the screen itself.
Regarding `O=P(OC(CCl)CCl)(OC(CCl)CCl)OC(CCl)CCl`, the Potency result is “inactive”.

Regarding `O=C(CCCN1CCC(O)(c2ccc(Cl)cc2)CC1)c1ccc(F)cc1`, the Potency result is “inactive”.

For `C=C[C@H]1CN2CC[C@H]1C[C@H]2[C@H](O)c1ccnc2ccc(OC)cc12`, the Potency entry is “inactive”.

`Brc1cc(Br)c(Oc2cc(Br)c(Br)cc2Br)cc1Br`: the Potency result is “inactive”.

Regarding `N#CCc1ccc(Cl)cc1Cl`, the Potency entry is “inactive”.

`CC1=C(/C=C/C(C)=C\C=C\C(C)=C\C(=O)O)C(C)(C)CCC1`: the Potency result is “inactive”.

Regarding `O=C(Nc1ccc(Cl)c(Cl)c1)C1CC1`, the Potency entry is “inactive”.

For `O=Cc1ccc(CO)o1`, the Potency entry is “inactive”.

With `CCCCCCCCCCCCCCCCCC[N+](C)(C)Cc1ccccc1`, the Potency is 61.7 µM (active).

Turning to `C1CNCCN1`, the Potency result is “inactive”.

On to `Cn1sccc1=O`, for which the Potency result was “inactive”.

With `C=CC(=O)CC`, the Potency entry is “inactive”.

As to `N#Cc1cc2ccccc2c2ccccc12`, the Potency entry is “inactive”.

With `C=CCOC(=O)c1ccc(C(=O)OCC=C)c(C(=O)OCC=C)c1`, the Potency entry is “inactive”.

As to `CCCCCCCCCCc1ccccc1`, the Potency entry is “inactive”.

In the case of `CC(C)SCc1ccco1`, the Potency entry is “inactive”.

With `Nc1nc2ccc([N+](=O)[O-])cc2s1`, the Potency result is “inactive”.

In the case of `Cc1nc(C2CCCCC2)c(-c2ccc(S(N)(=O)=O)c(F)c2)o1`, the Potency entry was “inactive”.

As to `O=C(O)c1ccc2c(c1)C(=O)OC2=O`, the Potency entry was “inactive”.

`CCN(CCN)c1cccc(C)c1`: the Potency entry was “inactive”.

For `Cc1c(C(=O)O)c(O)cc2c1C(=O)c1c(O)c([C@@H]3O[C@H](CO)[C@@H](O)[C@H](O)[C@H]3O)c(O)c(O)c1C2=O`, the Potency entry was “inactive”.

For the molecule `CCN(CC)CCNc1ccc(CO)c2sc3ccccc3c(=O)c12`, the Potency entry was “inactive”.

For `C=C(c1ccc(C(=O)O)cc1)c1cc2c(cc1C)C(C)(C)CCC2(C)C`, the Potency result is “inactive”.

`O=c1ccc2ccccc2o1`: the Potency result is “inactive”.

Take `CC(C)(C)OC(=O)c1cccc(N)c1`: the Potency result was “inactive”.

With `N#C[C@@H]1CC(F)(F)CN1C(=O)CNC1CC2CCC(C1)N2c1ncccn1` (stereo not given in full), the Potency entry was “inactive”.

Consider `O=CNNC=O`, for which the Potency entry is “inactive”.

Regarding `Cc1ccc(Cl)c(OCC(O)CNC(C)(C)C)c1` (stereo not given), the Potency entry is “inactive”.

Consider `CCCO[Si](OCCC)(OCCC)OCCC`, for which the Potency entry is “inactive”.

For the molecule `CN(C)c1cccc(O)c1`, the Potency entry is “inactive”.

With `CC1=CC[C@@]23C[C@@H]1C(C)(C)[C@@H]2CC[C@H]3C`, the Potency result was “inactive”.

`C=C(C)C(=O)OCCC[Si](Cl)(Cl)Cl`: the Potency entry is “inactive”.

On to `NC(N)=S`, for which the Potency result was “inactive”.

As for `COC(=O)c1ccc(C(=O)OC)cc1`, the Potency entry is “inactive”.

In the case of `Cc1cc(S(=O)(=O)O)ccc1N=Nc1c(O)ccc2ccccc12`, the Potency result was “inactive”.

Consider `Nc1nc2c(ncn2CCC(CO)CO)c(=O)[nH]1`, for which the Potency result was “inactive”.

`O=C1OC(=O)c2c(Br)c(Br)c(Br)c(Br)c21`: the Potency result is “inactive”.

`CN(C/C=C/C#CC(C)(C)C)Cc1cccc2ccccc12`: the Potency result was “inactive”.

`CCCCCCOCCO`: the Potency entry was “inactive”.

Consider `CCC(C)CCCC(C)(C)O` (stereo not given), for which the Potency entry was “inactive”.
